PubChem BioAssay (NCATS)
Values joined by “and” are separate entries in the source; they are usually repeats but may differ in a detail not shown here. Identical values can stand only once. Records with an inconclusive call do not appear. Active and inactive are the calls of the source. Unless noted, calls come from the whole dose curve; as a rule, active = well fitted curve in the direction sought with a large enough effect; inconclusive = small, poorly fitted or top-dose-only effect, or another doubt; inactive = no such curve, though single readings can be large; an effect the other way counts as inactive or inconclusive.

Legend:
[1] = Cell Viability - HepG2 (AID 433; calls by dose curve;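 note: potency is the fitted concentration of half-maximal effect; cells exposed to compound for 40 hours; potency for ATP loss meaning cytotoxicity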); settings: qHTS
How it was run: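 ATP luminescence (CellTiter-Glo) after 40 h compound exposure, 37 °C, HepG2, 1500 cells/well, complete medium. Normalized: DMSO = basal, 100 uM tamoxifen = 100% inhibition. AC50 via standard Hill equation.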

[2] = Cell Viability - HUV-EC-C (AID 542); settings: HUV-EC-C endothelial cell viability, qHTS; series mostly up to 92.2 µM;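 note: cells exposed to compound for 40 hours; % is set by controls: 0 for no effect and ±100 for the full control effect; nearly all actives have a fitted effect of over 35% in size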
How it was run: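 Decrease in cellular ATP, quantified by luciferase luminescence, reflects toxicity in normal human vascular endothelial HUV-EC-C cells given compound for 40 hr in complete culture medium. Values are AC50s from concentration-response curves.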

[3] = Cellular Toxicity (caspase-3) H-4-II-E (AID 663); settings: H-4-II-E rat hepatoma; Potency: caspase-3 activation; series mostly up to 92.2 µM;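 note: cells exposed to compound for 16 hr before readout; 0% = DMSO basal and 100% = 100 µM tamoxifen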
How it was run: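 Luminescence from caspase-cleaved aminoluciferin substrate, read 20 min after reagent addition, reports caspase 3/7 activation in rat H-4-II-E cells after 16 hr compound exposure. Normalized to DMSO (basal) and 100 uM tamoxifen (100%); AC50 from Hill fits.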

[4] = Cellular Toxicity (caspase-3) NIH 3T3 (AID 666); settings: NIH 3T3 caspase-3 activation, apoptosis/toxicity; series mostly up to 92.2 µM;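 note: 0% = DMSO basal and 100% = 100 µM tamoxifen stimulation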
How it was run: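 Concentration-response qHTS in NIH 3T3 mouse fibroblasts scores caspase-3/7 activation as rising luminescence after 16 hr compound exposure. Signals are scaled between DMSO-only and 100 uM tamoxifen.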

[5] = Cellular Toxicity (caspase-3) Renal Proximal Tubule (AID 667); settings: renal proximal tubule cells; series mostly up to 91.7 µM;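 note: cells exposed to compound for 16 hours at 37 °C before detection; 0% = DMSO basal and 100% = 10 µM staurosporine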
How it was run: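 Luminescent caspase 3/7 signal from peptide-aminoluciferin cleavage measures apoptosis in freshly isolated rat kidney proximal tubule cells after 16 h compound exposure. Concentration-response data are normalized to DMSO and 10 uM staurosporine, and AC50 values come from Hill equation fits.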

[6] = Cell Viability - LYMP2-001 (AID 921); settings: LYMP2-001 lymphoblastoid cell viability; series mostly up to 92.2 µM;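 note: 0% = DMSO only and full inhibition = tetraoctylammonium bromide control wells; nearly all actives have a fitted effect of over 70% in size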
How it was run: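 CellTiter-Glo luminescence (intracellular ATP) after 24 hr compound exposure at 37 C, 2500 lymphoblastoid cells/well in complete medium. AC50 fitted with standard Hill equation; tetraoctylammonium bromide positive control.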

[7] = MultiTox-Fluor Cytotoxicity Assay - LYMP1-001 - Dead Cells (AID 946); settings: LYMP1-001 lymphoblastoid cells, dead-cell protease fluorescence; series mostly up to 92.2 µM;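 note: 0% = DMSO and 100% = tetraoctylammonium bromide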
How it was run: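 Seed 2500 LYMP1-001 cells/well, incubate 5 hr at 37 C; add compound, 16 hr at 37 C; add MultiTox-Fluor reagent, 60 min RT; read dead-cell fluorescence Ex/Em=485/520. Normalize to DMSO and 15 uM tetraoctylammonium bromide.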

[8] = Cell Viability - LYMP1-003 - Assay at 40 hr (AID 964); settings: LYMP1-003 lymphoblastoid viability; series mostly up to 92.2 µM; note: % is set by controls: 0 for no effect and ±100 for the full control effect; nearly all actives have a fitted effect of over 60% in size
How it was run: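 This qHTS cytotoxicity screen treats human lymphoblastoid cells (LYMP1-003) with compounds for 40 hr and quantifies cellular ATP via luciferase luminescence.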

[9] = Cell Viability - LYMP2-015 (AID 971); settings: LYMP2-015 lymphoblastoid cell viability; series mostly up to 92.2 µM;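 note: 0% = DMSO only and full effect = 92 µM tetraoctylammonium bromide; nearly all actives have a fitted effect of over 55% in size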
How it was run: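 Acute toxicity was scored as a concentration-dependent drop in intracellular ATP in lymphoblastoid cells after 24 hr compound exposure in complete medium. Detection used CellTiter-Glo luciferase luminescence.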

[10] = Cell Viability - LYMP2-023 (AID 975); settings: LYMP2-023 lymphoblastoid cell viability; series mostly up to 92.2 µM;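 note: cellular ATP measured by luciferase luminescence as viability proxy; cells exposed to compound for 24 hours at 37 °C; plate controls were DMSO only for no effect and 92 µM tetraoctylammonium bromide control for full effect; nearly all actives have a fitted effect of over 55% in size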
How it was run: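 Concentration-dependent drop in intracellular ATP measures acute cytotoxicity in a human lymphoblastoid line treated for 24 hours in complete culture medium. AC50 values are taken from Hill-equation fits of qHTS data.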

[11] = Cell Viability - LYMP2-006 (AID 978); settings: LYMP2-006 lymphoblastoid cell viability, qHTS; series mostly up to 92.2 µM;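 note: cells exposed to compound for 24 hours; % is set by controls: 0 for no effect and ±100 for the full control effect; nearly all actives have a fitted effect of over 60% in size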
How it was run: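 qHTS, 1536-well; 2500 cells/well, 5 hr 37 C; cpd 24 hr 37 C; CellTiter-Glo 30 min RT; luminescence. Tetraoctylammonium bromide pos. ctrl. AC50 via Hill eqn.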

[12] = Cell Viability - LYMP2-012 (AID 982); settings: LYMP2-012 lymphoblastoid cell viability qHTS; series mostly up to 92.2 µM;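 note: cellular ATP by luciferase luminescence where a drop means cytotoxicity; cells exposed to compound for one day before reading; 0% = DMSO only and full loss = 92 µM tetraoctylammonium bromide; nearly all actives have a fitted effect of over 55% in size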
[13] = Cell Viability - LYMP2-026 (AID 989); settings: LYMP2-026 lymphoblastoid cell viability, qHTS; series mostly up to 92.2 µM; note: % is set by controls: 0 for no effect and ±100 for the full control effect; nearly all actives have a fitted effect of over 50% in size
How it was run: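 Concentration-dependent loss of intracellular ATP in human lymphoblastoid cells after 24 hr at 37 C, quantified by luciferase luminescence. AC50 derived from standard Hill equation.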

[14] = molecular target: Vitamin D3 receptor (Homo sapiens) (UniProt P11473); test: qHTS assay for small molecule agonists of vitamin D receptor signaling (AID 588543; calls by dose curve;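 note: 0% = DMSO basal and 100% = reference agonist control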); settings: HEK293T VDR-UAS-bla, beta-lactamase ratio, 16 h; series mostly up to 76.8 µM
How it was run: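 β-lactamase reporter, VDR-UAS-bla HEK293T, agonist mode. Cells plated 5 h at 37 °C, compound titration 16 h at 37 °C, CCF4 dye 2 h RT, ratio 460/530 nm. Hill fit → EC50, efficacy vs 50 nM 1α,25-(OH)2D3.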

[15] = qHTS assay for small molecule disruptors of the mitochondrial membrane potential - 5 hr assay (AID 651755; calls by dose curve; note: % is set by controls: 0 for no effect and ±100 for the full control effect; nearly all actives have a fitted effect of over 40% in size); settings: JC-1-type ratio dye; series mostly up to 92.2 µM
How it was run: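 HepG2 cells, attached overnight at 37C, were exposed to compound or DMSO for 5 hr at 37C, 5% CO2. Mito-MPS dye was then added for 30 min, and fluorescence read at 490/535 nm (monomers) and 540/590 nm (aggregates).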

[16] = molecular target: Nuclear receptor subfamily 1 group I member 2 (Rattus norvegicus) (UniProt Q9R1A7); test: qHTS assay for small molecule activators of the rat pregnane X receptor (rPXR) signaling pathway (AID 651751; call rule not given here; note: 0% is about no effect); settings: rPXR reporter cells, luciferase (One-Glo), 24 h
[17] = qHTS assay for small molecule activators of the human pregnane X receptor (PXR) signaling pathway (AID 720659; call rule not given here; note: 0% is about no effect); settings: DPX-2 HepG2 CYP3A4-luciferase, 24 h; series mostly up to 92.3 µM
[18] = Cellular Toxicity (caspase-3) HUV-EC-C (AID 656); settings: HUV-EC-C cells, caspase-3 activation (apoptosis), vehicle = 0, 100 µM tamoxifen = 100%; series mostly up to 92.2 µM;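 note: 0% = DMSO basal and 100% = 100 µM tamoxifen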
How it was run: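 Luminescent caspase-3/7 activation (aminoluciferin substrate cleavage) in HUV-EC-C cells after 16 hr compound exposure, 37°C. Signal normalized to DMSO basal and 100 uM tamoxifen as 100%; AC50 from concentration-response fitted with the Hill equation.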

[19] = MultiTox-Fluor Cytotoxicity Assay - LYMP1-002 - Live Cells (AID 955); settings: LYMP1-002 lymphoblastoid live-cell protease fluorescence viability; series mostly up to 46.1 µM;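 note: cells exposed to compound for 16 hours; % is set by controls: 0 for no effect and ±100 for the full control effect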
How it was run: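 Cytotoxicity in the human lymphoblastoid line LYMP1-002 is measured as loss of live-cell protease activity after 16 h treatment in complete culture medium. AC50 is derived from Hill-equation fits of qHTS concentration-response data.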

[20] = Cell Viability - LYMP2-003 (AID 965); settings: LYMP2-003 lymphoblastoid cell viability; series mostly up to 92.2 µM;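 note: cells exposed to compounds for 24 h before reading; 0% = DMSO only and full effect = 92 µM tetraoctylammonium bromide; nearly all actives have a fitted effect of over 50% in size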
How it was run: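 CellTiter-Glo luminescence (cellular ATP) after 24 h compound exposure at 37 C in complete medium; 2500 cells/well, 5 h settling beforehand. Concentration-response fitted to standard Hill equation for AC50. Tetraoctylammonium bromide served as positive control.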

Vitamin D3 receptor (Homo sapiens), sequence (P11473 whole entry, looked up): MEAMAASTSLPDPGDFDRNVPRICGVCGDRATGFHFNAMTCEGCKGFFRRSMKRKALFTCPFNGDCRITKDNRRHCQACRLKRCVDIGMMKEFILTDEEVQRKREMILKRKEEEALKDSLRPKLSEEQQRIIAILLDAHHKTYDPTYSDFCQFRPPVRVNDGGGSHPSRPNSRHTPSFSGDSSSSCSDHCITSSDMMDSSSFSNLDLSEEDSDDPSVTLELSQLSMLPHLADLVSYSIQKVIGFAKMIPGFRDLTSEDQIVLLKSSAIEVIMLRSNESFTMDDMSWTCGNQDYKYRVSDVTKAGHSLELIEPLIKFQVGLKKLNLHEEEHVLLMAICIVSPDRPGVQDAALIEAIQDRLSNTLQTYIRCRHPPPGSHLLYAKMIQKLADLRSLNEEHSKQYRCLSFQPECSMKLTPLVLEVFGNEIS
Nuclear receptor subfamily 1 group I member 2 (Rattus norvegicus), sequence (Q9R1A7 whole entry, looked up): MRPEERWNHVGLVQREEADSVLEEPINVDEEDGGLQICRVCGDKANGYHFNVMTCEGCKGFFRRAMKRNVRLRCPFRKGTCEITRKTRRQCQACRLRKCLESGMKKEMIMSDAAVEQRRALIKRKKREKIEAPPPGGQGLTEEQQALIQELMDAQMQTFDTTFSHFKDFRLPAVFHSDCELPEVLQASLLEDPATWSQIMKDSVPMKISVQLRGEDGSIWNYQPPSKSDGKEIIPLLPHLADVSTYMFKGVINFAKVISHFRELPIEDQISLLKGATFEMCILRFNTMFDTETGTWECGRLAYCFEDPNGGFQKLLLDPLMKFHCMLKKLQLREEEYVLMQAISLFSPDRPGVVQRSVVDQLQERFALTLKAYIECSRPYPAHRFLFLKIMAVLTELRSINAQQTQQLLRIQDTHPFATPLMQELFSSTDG

O=c1ccc(=O)[nH][nH]1
inactive: Potency [1] > 92 µM | Potency [2] | Potency [3] | Potency [4] | outcome [5] | Potency [6] | outcome [7] | Potency [8] | Potency [9] | Potency [10] | Potency [11] | Potency [12] | Potency [13] | outcome [14] | Potency [15] | max response [16] 0.0495% and -4.15% | outcome [17]

O=[N+]([O-])c1cccc(CCl)c1
inactive: Potency [1] > 92 µM | outcome [18] | Potency [3] | outcome [5] | outcome [7] | outcome [19] | Potency [8] | Potency [20] | Potency [11] | Potency [12] | Potency [13] | outcome [14] | Potency [15] | max response [16] -4.81% | outcome [17]

Cc1cnc[nH]1
inactive: Potency [1] > 92 µM | Potency [2] | outcome [18] | Potency [3] | Potency [4] | outcome [5] | Potency [6] | outcome [7] | outcome [19] | Potency [8] | Potency [20] | Potency [9] | Potency [10] | Potency [11] | Potency [12] | Potency [13] | outcome [14] | Potency [15] | max response [16] -5.24% | outcome [17]

CCCC[N+](=O)[O-]
inactive: Potency [2] | Potency [6] | outcome [19] | Potency [20] | Potency [9] | Potency [10] | Potency [13] | outcome [14] | Potency [15] | max response [16] 1.76% | outcome [17]

ClCCOCCCl
inactive: Potency [1] > 92 µM | Potency [2] | outcome [18] | Potency [3] | Potency [4] | Potency [6] | outcome [7] | outcome [19] | Potency [8] | Potency [9] | Potency [10] | Potency [11] | Potency [12] | Potency [13] | Potency [15] | max response [16] -1.5% | outcome [17]

Nc1cc(Cl)cc(Cl)c1
inactive: Potency [1] > 92 µM | Potency [2] | outcome [18] | Potency [3] | Potency [4] | outcome [5] | outcome [7] | Potency [8] | Potency [20] | Potency [9] | Potency [11] | Potency [12] | Potency [13] | outcome [14] | Potency [15] | max response [16] -0.532% | outcome [17]

Nc1ccc(-c2ccc(N)cc2)cc1
inactive: Potency [2] | Potency [3] | Potency [4] | Potency [6] | outcome [7] | outcome [19] | Potency [8] | Potency [20] | Potency [9] | Potency [10] | Potency [11] | Potency [12] | Potency [13] | outcome [14] | Potency [15] | outcome [17]

O=C(Cl)OCc1ccccc1
inactive: Potency [2] | outcome [18] | Potency [3] | Potency [4] | outcome [5] | outcome [7] | outcome [19] | Potency [8] | Potency [20] | Potency [9] | Potency [10] | Potency [11] | Potency [12] | Potency [13] | outcome [14] | Potency [15] | max response [16] 4.69% | outcome [17]
